Article PMC10812921, “Transcriptional Coactivator BOB1 (OBF1, OCA-B) Modulates the Specificity of DNA Recognition by the POU-Domain Factors OCT1 and OCT2 in a Monomeric Configuration”

Columns and labels:
[1] = target: POU1 (OCT1 POU domain) (human, UniProt P14859 260-458); experiment: EMSA-SELEX-seq; no BOB1; 20 mM Tris-HCl pH 7.6, 140 mM NaCl, 10% glycerol, 0.5 mM EDTA, 0.05% Triton X-100, 0.1 mg/mL BSA, 0.1 mg/mL poly(dI-dC), 5 mM DTT, room temperature, 20 min; high values mean tight binding; conditions: protein: recombinant; dsDNA, one strand shown
Chain of POU1 (OCT1 POU domain) (P14859 260-458): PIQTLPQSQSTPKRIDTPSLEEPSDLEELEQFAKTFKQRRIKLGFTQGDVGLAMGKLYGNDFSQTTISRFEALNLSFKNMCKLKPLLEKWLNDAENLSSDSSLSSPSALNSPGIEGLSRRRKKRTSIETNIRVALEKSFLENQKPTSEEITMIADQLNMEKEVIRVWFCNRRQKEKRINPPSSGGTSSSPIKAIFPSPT
Outline: (§1)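 Tagged POU-domain proteins were produced in E. coli BL21, purified under denaturing conditions and renatured before use. They were mixed at 30 ng with 300 ng of a PCR-amplified double-stranded random 35-nt library, with or without 28 ng coactivator protein, in 20 μL Tris–HCl pH 7.6 binding buffer, incubating 20 min at RT. Complexes cut from native 6% PAGE were eluted and PCR-amplified over four rounds, then sequenced by Illumina, with binding preference taken as the percentage of sequenced 8-mers matching a motif pattern.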

[2] = target: T1, POU2 (OCT2 POU domain) (human, UniProt P09086 175-386); experiment: as above; conditions: protein: recombinant; dsDNA, one strand shown
T1 sequence: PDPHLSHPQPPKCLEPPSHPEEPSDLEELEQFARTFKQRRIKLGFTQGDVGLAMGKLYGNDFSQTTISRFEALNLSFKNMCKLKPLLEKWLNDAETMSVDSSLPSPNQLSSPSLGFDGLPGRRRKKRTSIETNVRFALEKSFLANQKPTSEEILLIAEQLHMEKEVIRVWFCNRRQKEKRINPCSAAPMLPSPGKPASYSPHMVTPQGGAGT
Outline: as §1

[3] = target: POU1 (OCT1 POU domain);BOB1 (OBF1, OCA-B) (human;human, UniProt P14859;Q16633 260-458;1-256, |); experiment: EMSA-SELEX-seq; with BOB1 (ternary complex band); 20 mM Tris-HCl pH 7.6, 140 mM NaCl, 10% glycerol, 0.5 mM EDTA, 0.05% Triton X-100, 0.1 mg/mL BSA, 0.1 mg/mL poly(dI-dC), 5 mM DTT, room temperature, 20 min; high values mean tight binding; conditions: protein: recombinant;recombinant; copies: 1;1; dsDNA, one strand shown
Outline: as §1

[4] = target: T2, POU2 (OCT2 POU domain);BOB1 (OBF1, OCA-B) (human;human, UniProt P09086;Q16633 175-386;1-256, |); experiment: as above; conditions: protein: recombinant;recombinant; copies: 1;1; dsDNA, one strand shown
T2 sequence 1: T1 sequence
T2 sequence 2: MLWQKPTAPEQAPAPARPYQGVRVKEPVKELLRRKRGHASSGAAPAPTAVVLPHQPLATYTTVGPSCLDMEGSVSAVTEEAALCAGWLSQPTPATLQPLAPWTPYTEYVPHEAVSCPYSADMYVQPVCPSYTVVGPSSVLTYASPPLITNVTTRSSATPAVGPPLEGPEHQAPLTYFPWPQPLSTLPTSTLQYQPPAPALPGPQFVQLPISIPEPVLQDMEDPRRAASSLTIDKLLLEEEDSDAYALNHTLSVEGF
Outline: as §1

Sequence	binding signal [1]	binding signal [2]	binding signal [3]	binding signal [4]
AATTTAAA	0.913 % of ANNNNAAN 8-mers	0.793 % of ANNNNAAN 8-mers	0.303 % of ANNNNAAN 8-mers	0.312 % of ANNNNAAN 8-mers
AGGACAAG	0.0263 % of ANNNNAAN 8-mers	0.0293 % of ANNNNAAN 8-mers	0.0297 % of ANNNNAAN 8-mers	0.0289 % of ANNNNAAN 8-mers
AGCGTAAC	0.0168 % of ANNNNAAN 8-mers	0.0207 % of ANNNNAAN 8-mers	0.0144 % of ANNNNAAN 8-mers	0.0149 % of ANNNNAAN 8-mers
ATAACAAA	0.098 % of ANNNNAAN 8-mers	0.0909 % of ANNNNAAN 8-mers	0.1 % of ANNNNAAN 8-mers	0.0883 % of ANNNNAAN 8-mers
ATAATAAA	0.194 % of ANNNNAAN 8-mers	0.251 % of ANNNNAAN 8-mers	0.117 % of ANNNNAAN 8-mers	0.0999 % of ANNNNAAN 8-mers
AGTGCAAG	0.0187 % of ANNNNAAN 8-mers	0.0311 % of ANNNNAAN 8-mers	0.0238 % of ANNNNAAN 8-mers	0.0264 % of ANNNNAAN 8-mers
AATAGAAT	0.113 % of ANNNNAAN 8-mers	0.136 % of ANNNNAAN 8-mers	0.0921 % of ANNNNAAN 8-mers	0.121 % of ANNNNAAN 8-mers
ATCTGAAC	0.0275 % of ANNNNAAN 8-mers	0.0265 % of ANNNNAAN 8-mers	0.0258 % of ANNNNAAN 8-mers	0.0429 % of ANNNNAAN 8-mers
AGATCAAC	0.0175 % of ANNNNAAN 8-mers	0.0207 % of ANNNNAAN 8-mers	0.0211 % of ANNNNAAN 8-mers	0.0338 % of ANNNNAAN 8-mers
ATTACAAG	0.0515 % of ANNNNAAN 8-mers	0.0875 % of ANNNNAAN 8-mers	0.048 % of ANNNNAAN 8-mers	0.0413 % of ANNNNAAN 8-mers
AGCTAAAC	0.0187 % of ANNNNAAN 8-mers	0.0236 % of ANNNNAAN 8-mers	0.0265 % of ANNNNAAN 8-mers	0.0256 % of ANNNNAAN 8-mers
ATACAAAC	0.0648 % of ANNNNAAN 8-mers	0.0512 % of ANNNNAAN 8-mers	0.0819 % of ANNNNAAN 8-mers	0.0528 % of ANNNNAAN 8-mers
ATGTAAAG	0.489 % of ANNNNAAN 8-mers	0.393 % of ANNNNAAN 8-mers	0.489 % of ANNNNAAN 8-mers	0.477 % of ANNNNAAN 8-mers
ATGGAAAA	0.233 % of ANNNNAAN 8-mers	0.162 % of ANNNNAAN 8-mers	0.289 % of ANNNNAAN 8-mers	0.147 % of ANNNNAAN 8-mers
ACGGGAAT	0.0641 % of ANNNNAAN 8-mers	0.0725 % of ANNNNAAN 8-mers	0.0574 % of ANNNNAAN 8-mers	0.0759 % of ANNNNAAN 8-mers
ATGTGAAC	0.0374 % of ANNNNAAN 8-mers	0.0386 % of ANNNNAAN 8-mers	0.0367 % of ANNNNAAN 8-mers	0.0388 % of ANNNNAAN 8-mers
ACACGAAC	0.0114 % of ANNNNAAN 8-mers	0.0167 % of ANNNNAAN 8-mers	0.0121 % of ANNNNAAN 8-mers	0.0124 % of ANNNNAAN 8-mers
AGGACAAC	0.0198 % of ANNNNAAN 8-mers	0.0305 % of ANNNNAAN 8-mers	0.0187 % of ANNNNAAN 8-mers	0.0206 % of ANNNNAAN 8-mers
ATTGAAAC	0.0431 % of ANNNNAAN 8-mers	0.0322 % of ANNNNAAN 8-mers	0.0406 % of ANNNNAAN 8-mers	0.0396 % of ANNNNAAN 8-mers
ACCTTAAA	0.021 % of ANNNNAAN 8-mers	0.023 % of ANNNNAAN 8-mers	0.0375 % of ANNNNAAN 8-mers	0.0173 % of ANNNNAAN 8-mers
AGGATAAA	0.0549 % of ANNNNAAN 8-mers	0.0834 % of ANNNNAAN 8-mers	0.0609 % of ANNNNAAN 8-mers	0.0718 % of ANNNNAAN 8-mers
AACTTAAC	0.0294 % of ANNNNAAN 8-mers	0.0288 % of ANNNNAAN 8-mers	0.0234 % of ANNNNAAN 8-mers	0.0248 % of ANNNNAAN 8-mers
AGTCGAAA	0.0431 % of ANNNNAAN 8-mers	0.0414 % of ANNNNAAN 8-mers	0.0324 % of ANNNNAAN 8-mers	0.0322 % of ANNNNAAN 8-mers
